Measurements: PubChem BioAssay (EPA / NIEHS)
Several values for one entry are separate records, joined by “and”; a condition that tells them apart may be missing. Identical values can stand only once. Inconclusive results are not listed. More than one record can exist for a structure, and the calls need not agree. Activity calls are given as the source filed them. Rule for the calls, unless noted: active = hit-call score of the fitted dose curve at least 0.9, where 1 is the maximum; inactive = score below 0.9.

How the values were obtained:
[1] = biological target: human Retinoid X Receptor beta (RXRb), RXRB (gene 6257) (UniProt P28702); test: ATG_RXRb_TRANS: Attagene TRANS-FACTORIAL HepG2 Assay for human Retinoid X Receptor beta (RXRb) (AID 2283013; active = hit-call score of the fitted dose curve at least 0.9, where 1 is the maximum)
Summary of the method: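 Transfect HepG2 with GAL4-UAS multi-reporter constructs (chimeric NR-Gal4, TRANS format); dose compound 24 h; isolate RNA, RT-PCR, FAM primer extension, HpaI digest; quantify by capillary electrophoresis; positive direction vs DMSO.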

[2] = read-out: Monocyte Chemoattractant Protein-1 (MCP1), CCL2 (gene 6347); test: BSK_3C_MCP1: BioMAP Diversity Plus: 3C Assay for Monocyte Chemoattractant Protein-1 (MCP1) Biomarker Activity (AID 2283017); details: primary human endothelial cells (HUVEC); actives raise or lower the signal
Summary of the method: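 ELISA read-out of MCP-1 from human umbilical vein endothelial cell cultures harvested 24 h post-dosing. Gain or loss of signal was fitted relative to DMSO.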

[3] = read-out: Monocyte Chemoattractant Protein-1 (MCP1), CCL2 (gene 6347); test: BSK_4H_MCP1: BioMAP Diversity Plus: 4H Assay for Monocyte Chemoattractant Protein-1 (MCP1) Biomarker Activity (AID 2283018); details: primary human endothelial cells (HUVEC); actives raise or lower the signal
Summary of the method: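 ELISA read-out of MCP-1 from human vascular endothelial primary cells taken at 24 hours after compound exposure. Activity was fitted in both directions relative to DMSO, which served as negative control.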

[4] = read-out: Human Leukocyte Antigen - DR isotype (HLADR), HLA-DRA (gene 3122); test: BSK_3C_HLADR: BioMAP Diversity Plus: 3C Assay for Human Leukocyte Antigen - DR isotype (HLADR) Biomarker Activity (AID 2283019); details: primary human endothelial cells (HUVEC); actives raise or lower the signal;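 for outcome: ELISA of cell-surface HLA-DR on HUVEC 24 h after dosing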
Summary of the method: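 ELISA readout of surface HLA-DR on human umbilical vein endothelium, taken 24 h after chemical treatment. Gain- and loss-of-signal were both fitted relative to DMSO.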

[5] = read-out: Interleukin-8 (IL8), CXCL8 (gene 3576); test: BSK_3C_IL8: BioMAP Diversity Plus: 3C Assay for Interleukin-8 (IL8) Biomarker Activity (AID 2283020); details: primary human endothelial cells (HUVEC); actives raise or lower the signal
Summary of the method: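 ELISA read-out of IL-8 from human umbilical vein endothelium, measured 24 h after chemical dosing. Activity is expressed relative to DMSO negative control, with both increases and decreases fitted.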

[6] = read-out: Monokine induced gamma interferon (MIG), CXCL9 (gene 4283); test: BSK_3C_MIG: BioMAP Diversity Plus: 3C Assay for Monokine induced gamma interferon (MIG) Biomarker Activity (AID 2283021); details: primary human endothelial cells (HUVEC); actives raise or lower the signal
Summary of the method: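 Read-out is ELISA detection of MIG on human umbilical vein endothelial cells, taken 24 h after dosing. Gain or loss of signal was scored relative to DMSO controls using bidirectional curve fitting.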

[7] = BSK_3C_SRB: Viability Assessment in the BioMAP Diversity Plus: 3C Assay (AID 2283023); details: primary human endothelial cells (HUVEC);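 note: fitted both ways against DMSO so a hit may be signal rise or drop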
Summary of the method: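 Absorbance at 560 nm of sulforhodamine B-stained (0.1%) total protein served as a cytotoxicity readout in human umbilical vein endothelial cells, 24 h after chemical treatment. Signal was fitted bidirectionally relative to DMSO.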

[8] = read-out: Pselectin, SELP (gene 6403); test: BSK_4H_Pselectin: BioMAP Diversity Plus: 4H Assay for Pselectin Biomarker Activity (AID 2283026); details: primary human endothelial cells (HUVEC); actives raise or lower the signal
Summary of the method: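 ELISA read-out of P-selectin on human umbilical vein endothelium after 24 h of dosing. Values derive from bidirectional fitting relative to DMSO. Parallel SRB protein staining flagged overt cytotoxicity.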

[9] = BSK_4H_SRB: Viability Assessment in the BioMAP Diversity Plus: 4H Assay (AID 2283027); details: primary human endothelial cells (HUVEC);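 note: cells exposed to compound for 24 h before staining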;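 for AC50: curves fitted both ways versus DMSO so AC50 may be loss or gain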
Summary of the method: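 Human umbilical vein endothelial cells, 24 h after chemical dosing; total protein measured by 0.1% sulforhodamine B staining after 10% TCA fixation, read at 560 nm. Bidirectional fitting against DMSO.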

[10] = BSK_BE3C_SRB: Viability Assessment in the BioMAP Diversity Plus: BE3C Assay (AID 2283028); details: primary human bronchial epithelial cells;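 for AC50: fitted both ways so AC50 may mark signal gain or loss versus DMSO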
Summary of the method: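 Cells (human bronchial epithelial, primary) are treated with chemicals, and after 24 h the parallel cultures are fixed in 10% TCA. These are then stained with 0.1% SRB and read at 560 nm. Gain or loss of signal is fitted relative to DMSO.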

[11] = read-out: Thrombomodulin, THBD (gene 7056); test: BSK_3C_Thrombomodulin: BioMAP Diversity Plus: 3C Assay for Thrombomodulin Biomarker Activity (AID 2283029); details: primary human endothelial cells (HUVEC); actives raise or lower the signal
Summary of the method: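 Read-out is ELISA of thrombomodulin on human umbilical vein endothelium 24 h after chemical dosing. Gain or loss of signal is scored relative to DMSO. Overt cytotoxicity is checked in parallel cultures by sulforhodamine B staining.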

[12] = read-out: Urokinase-type plasminogen activator receptor (uPAR), PLAUR (gene 5329); test: BSK_4H_uPAR: BioMAP Diversity Plus: 4H Assay for Urokinase-type plasminogen activator receptor (uPAR) Biomarker Activity (AID 2283030); details: primary human endothelial cells (HUVEC); actives raise or lower the signal
Summary of the method: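 Cell-surface uPAR ELISA signal, measured 24 h after dosing human umbilical vein endothelial cells, was analyzed with bidirectional fitting relative to DMSO. Parallel SRB staining of total protein tracked overt cytotoxicity.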

[13] = read-out: Vascular endothelial growth factor receptor 2 (Homo sapiens) (UniProt P35968); test: BSK_4H_VEGFRII: BioMAP Diversity Plus: 4H Assay for Vascular endothelial growth factor receptor 2 (VEGFR2) Biomarker Activity (AID 2283031); details: primary human endothelial cells (HUVEC); actives raise or lower the signal;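 for AC50: cell-surface VEGFR2 protein level quantified by ELISA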
Summary of the method: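 ELISA read-out of VEGFRII in primary human umbilical vein endothelium, taken 24 h after chemical treatment. Responses are expressed relative to DMSO, with bidirectional fitting.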

[14] = read-out: E-selectin (Homo sapiens) (UniProt P16581); test: BSK_3C_Eselectin: BioMAP Diversity Plus: 3C Assay for Eselectin Biomarker Activity (AID 2283015); details: primary human endothelial cells (HUVEC); actives raise or lower the signal;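 for outcome: cell surface E-selectin protein quantified by ELISA 24 h after dosing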
Summary of the method: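 ELISA read-out of E-selectin on endothelial monolayers after 24 h chemical treatment. Human umbilical vein primary cells served as the system, with DMSO defining baseline activity for bidirectional fitting.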

[15] = biological target: human Vitamin D Receptor (VDR), VDR (gene 7421) (UniProt P11473); test: ATG_VDR_TRANS: Attagene TRANS-FACTORIAL HepG2 Assay for human Vitamin D Receptor (VDR) (AID 2283022; active = hit-call score of the fitted dose curve at least 0.9, where 1 is the maximum)
Summary of the method: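 Steps: transfect HepG2 with GAL4-UAS-driven reporter constructs; dose compounds 24 h; isolate RNA, reverse-transcribe, PCR-amplify with 6-FAM-labelled primer extension and HpaI digestion; quantify fragments by capillary electrophoresis relative to DMSO.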

[16] = BSK_3C_Vis: BioMAP Diversity Plus: 3C Assay for Morphology Visualization (AID 2283025); details: primary human endothelial cells (HUVEC);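 note: fitted both ways so gain or loss versus DMSO counts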;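 for AC50: light microscopy image of cell morphology used as background control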
Summary of the method: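 Chemicals were added to primary human umbilical vein endothelium, cells were incubated 24 h, and morphology was then visualized by light microscopy. Gain or loss of signal was fitted bidirectionally relative to DMSO.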

[17] = biological target: human Thyroid Receptor alpha (THRa1), THRA (gene 7067) (UniProt P10827); test: ATG_THRa1_TRANS: Attagene TRANS-FACTORIAL HepG2 Assay for human Thyroid Receptor alpha (THRa1) (AID 2283014; active = hit-call score of the fitted dose curve at least 0.9, where 1 is the maximum)
Summary of the method: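 Reporter transcript induction, read by capillary electrophoresis of 6-FAM-labelled RT-PCR products, reflects activity of a transfected THRa1-Gal4 fusion in HepG2 liver cells. Cells were dosed for 24 h; activity was fitted in the positive direction against DMSO.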

human Vitamin D Receptor (VDR), VDR (gene 7421), sequence (P11473 whole entry, looked up, the tested form may be a part): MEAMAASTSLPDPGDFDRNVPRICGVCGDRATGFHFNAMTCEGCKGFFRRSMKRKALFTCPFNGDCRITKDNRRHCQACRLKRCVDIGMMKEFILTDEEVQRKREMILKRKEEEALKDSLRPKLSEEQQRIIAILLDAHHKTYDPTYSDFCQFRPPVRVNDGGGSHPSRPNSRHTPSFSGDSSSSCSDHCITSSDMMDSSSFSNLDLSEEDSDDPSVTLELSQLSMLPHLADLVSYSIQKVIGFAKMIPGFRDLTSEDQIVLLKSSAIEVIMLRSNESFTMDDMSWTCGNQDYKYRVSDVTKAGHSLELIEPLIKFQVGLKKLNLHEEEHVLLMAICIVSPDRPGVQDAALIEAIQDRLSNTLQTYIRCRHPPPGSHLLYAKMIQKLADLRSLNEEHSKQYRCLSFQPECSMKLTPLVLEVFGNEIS
human Retinoid X Receptor beta (RXRb), RXRB (gene 6257), sequence (P28702 whole entry, looked up, the tested form may be a part): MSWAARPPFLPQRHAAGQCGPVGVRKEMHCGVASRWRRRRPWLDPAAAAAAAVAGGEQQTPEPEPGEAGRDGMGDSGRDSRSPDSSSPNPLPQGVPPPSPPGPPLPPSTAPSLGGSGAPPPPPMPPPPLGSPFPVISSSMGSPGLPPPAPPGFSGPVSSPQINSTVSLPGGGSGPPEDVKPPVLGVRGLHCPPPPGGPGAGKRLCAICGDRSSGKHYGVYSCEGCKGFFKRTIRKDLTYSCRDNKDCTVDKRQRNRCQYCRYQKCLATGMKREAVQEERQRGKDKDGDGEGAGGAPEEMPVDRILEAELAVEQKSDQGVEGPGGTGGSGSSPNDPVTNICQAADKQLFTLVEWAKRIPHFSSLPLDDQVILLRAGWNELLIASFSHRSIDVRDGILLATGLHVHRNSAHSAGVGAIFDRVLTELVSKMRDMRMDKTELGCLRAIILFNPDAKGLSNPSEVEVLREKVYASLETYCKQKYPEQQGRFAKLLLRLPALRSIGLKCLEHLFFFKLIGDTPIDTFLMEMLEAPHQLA
E-selectin (Homo sapiens), sequence (P16581 whole entry, looked up): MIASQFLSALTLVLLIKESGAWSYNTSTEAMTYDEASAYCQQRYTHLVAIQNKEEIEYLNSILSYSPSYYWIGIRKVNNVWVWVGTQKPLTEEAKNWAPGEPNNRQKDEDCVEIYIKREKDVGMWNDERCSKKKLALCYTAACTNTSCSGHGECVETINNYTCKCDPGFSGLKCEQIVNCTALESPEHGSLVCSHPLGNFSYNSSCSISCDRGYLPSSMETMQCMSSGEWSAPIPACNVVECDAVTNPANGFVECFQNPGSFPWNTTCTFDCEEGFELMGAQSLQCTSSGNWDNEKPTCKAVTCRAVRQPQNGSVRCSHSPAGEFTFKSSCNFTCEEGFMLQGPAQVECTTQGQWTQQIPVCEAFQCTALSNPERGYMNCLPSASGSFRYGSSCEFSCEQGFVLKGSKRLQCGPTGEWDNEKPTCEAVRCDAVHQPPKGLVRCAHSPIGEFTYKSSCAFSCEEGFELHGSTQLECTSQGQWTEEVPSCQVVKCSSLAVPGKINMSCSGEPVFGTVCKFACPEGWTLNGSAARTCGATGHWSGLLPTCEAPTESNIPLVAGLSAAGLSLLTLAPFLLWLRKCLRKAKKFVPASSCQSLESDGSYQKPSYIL
human Thyroid Receptor alpha (THRa1), THRA (gene 7067), sequence (P10827 whole entry, looked up, the tested form may be a part): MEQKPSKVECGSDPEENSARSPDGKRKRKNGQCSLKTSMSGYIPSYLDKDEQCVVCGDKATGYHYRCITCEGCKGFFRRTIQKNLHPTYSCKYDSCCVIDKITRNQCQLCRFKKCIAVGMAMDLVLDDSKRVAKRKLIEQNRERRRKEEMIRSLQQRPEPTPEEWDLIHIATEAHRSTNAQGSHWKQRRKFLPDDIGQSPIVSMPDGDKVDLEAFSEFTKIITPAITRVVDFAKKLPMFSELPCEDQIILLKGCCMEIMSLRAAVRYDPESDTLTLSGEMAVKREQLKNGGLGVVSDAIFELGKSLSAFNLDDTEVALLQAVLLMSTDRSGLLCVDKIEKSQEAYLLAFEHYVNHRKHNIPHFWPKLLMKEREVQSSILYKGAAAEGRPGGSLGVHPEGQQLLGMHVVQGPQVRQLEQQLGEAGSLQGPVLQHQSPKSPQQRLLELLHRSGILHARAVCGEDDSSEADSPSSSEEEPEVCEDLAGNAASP

CCCCCCCCCCCC
outcome [1]: inactive
outcome [2]: inactive
outcome [3]: inactive
outcome [4]: inactive
outcome [5]: inactive
outcome [6]: inactive
AC50 [7]: 31.1 µM (active) and 30.4 µM (active)
outcome [8]: inactive
outcome [9]: inactive
outcome [10]: inactive
AC50 [11]: 36.5 µM (active)
outcome [11]: inactive
outcome [12]: inactive
AC50 [13]: 28 µM (active)
outcome [13]: inactive

COCN(COC)c1nc(N(COC)COC)nc(N(COC)COC)n1
outcome [1]: inactive
outcome [14]: inactive
outcome [2]: inactive
outcome [3]: inactive
outcome [4]: inactive
outcome [5]: inactive
outcome [6]: inactive
outcome [15]: inactive
outcome [7]: inactive
outcome [16]: inactive
outcome [8]: inactive
outcome [9]: inactive
outcome [10]: inactive
outcome [11]: inactive
outcome [12]: inactive
outcome [13]: inactive

O=C(O)c1cccc(C(=O)O)n1
outcome [1]: inactive

Cc1[nH]nc2c1N=C(c1ccccc1Cl)c1cc([N+](=O)[O-])ccc1N2
outcome [1]: inactive
outcome [17]: inactive
AC50 [14]: 3.2 µM (active)
outcome [2]: inactive
AC50 [3]: 10.4 µM (active)
AC50 [4]: 3.12 µM (active)
outcome [5]: inactive
outcome [6]: inactive
outcome [15]: inactive
AC50 [7]: 750 nM (active)
AC50 [16]: 0.645 µM (active)
AC50 [8]: 0.639 µM (active)
AC50 [9]: 0.733 µM (active)
AC50 [10]: 20.3 µM (active)
outcome [11]: inactive
AC50 [12]: 0.666 µM (active)
AC50 [13]: 2.43 µM (active)

c1ccc(CNc2ncnc3c2ncn3C2CCCCO2)cc1 (stereo not drawn)
outcome [1]: inactive
outcome [15]: inactive

CC(C)[C@@H]1CC[C@@H](C)C[C@H]1O
outcome [1]: inactive
outcome [15]: inactive

CCCCc1ccc2ccccc2c1S(=O)(=O)O
AC50 [1]: 77.1 µM (active)
outcome [15]: inactive

COCC1CCC(CO)CC1 (stereo not drawn)
outcome [1]: inactive

CCc1ccccc1O
outcome [1]: inactive
outcome [17]: inactive
